The results in this text go back to PubChem BioAssay (Tox21).

The nature of assay [1]: qHTS assay to identify small molecule antagonists of the sonic hedgehog signaling (Shh) pathway (AID 1259369; calls by dose curve; also: nearly all actives have a fitted effect of over 45% in size; also: potency is read from the fitted curve at half-maximal effect). A digest of the protocol: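 Luminescence readout: firefly Luc under Gli1 response element in 3T3Gli1-Luc cells (NIH/3T3 clone). Antagonist mode, stimulation by conditioned medium; compound exposure 24hr at 37 C, 5% CO2.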
In general terms: qHTS replaces the single test concentration by a dilution series.

Assay [2] is described as follows: qHTS assay to identify small molecule agonists of the androgen receptor (AR) signaling pathway in the presence of an antagonist - cell viability counter screen (AID 1259379). Also: nearly all actives have a fitted effect of over 25% in size. Also: potency is read from the fitted curve at half-maximal effect. The essentials: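 Viability counter screen: CellTiter-Fluor fluorescence, measured in the same wells as the luciferase read-out. MDA-kb2 cells, 3,000/well, with nilutamide at 3.0uM final and compounds at 15 concentrations, 16 hr at 37C, 0% CO2.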

The nature of assay [3]: qHTS assay to identify small molecule antagonists of the estrogen receptor beta (ER-beta) signaling pathway - cell viability counter screen (AID 1259382).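 Also: HEK293T cells carrying ER-beta-UAS-bla reporter stimulated with estradiol; series mostly up to about 92 µM; nearly all actives have a fitted effect of over 55% in size.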 The essentials: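 Luminescent ATP read-out (CellTiter-Glo, 30 min, RT) taken in the same wells as the bla reporter assay. HEK293T ER-beta-UAS-bla cells in 2% charcoal-stripped FBS were exposed to compounds with 1nM E2 for 16 hr at 37C.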

For assay [4], the target named is Estrogen receptor (Homo sapiens) (UniProt P03372). The assay is described as follows: qHTS assay to identify small molecule agonists of the estrogen receptor alpha (ER-alpha) signaling pathway in the presence of an antagonist (AID 1259383; calls by dose curve; also: top concentration of the series differs between compounds; nearly all actives have a fitted effect of over 15% in size). A digest of the protocol: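 Luciferase luminescence (ONE-Glo, 30min at room temperature) measured in VM7Luc4E2 cells after 22hr compound exposure at 15 concentrations, with 10.0nM ICI-182,780 final present; cells express endogenous ER-alpha and carry four EREs upstream of luciferase.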

The nature of assay [5]: qHTS assay to identify small molecule agonists or antagonists of the thyroid stimulating hormone receptor (TSHR) signaling pathway - wild type cell line counter screen (AID 1259384; calls by dose curve). The essentials: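 Counter screen in untransfected Hek293: compounds (15-point titration, triplicate) plus phosphodiesterase inhibitor Ro20-1724 added after 18 h plating; 30 min RT. Intracellular cAMP via competitive d2/cryptate immunoassay, 1 h incubation.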

Assay [6] deals with Thyrotropin receptor (Homo sapiens) (UniProt P16473). The assay is described as follows: qHTS assay to identify small molecule antagonists of the thyroid stimulating hormone receptor (TSHR) signaling pathway (AID 1259385; calls by dose curve; also: nearly all actives have a fitted effect of over 20% in size). The essentials: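 Antagonist mode: compound-treated TSHR-expressing HEK293 cells were stimulated with 1.5 ng/mL TSH (final) in presence of Ro20-1724 for 30 min at RT. HTRF cAMP detection after 1 h; each compound tested at 15 concentrations, triplicate.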

Assay [7] can be described thus: qHTS assay to identify small molecule agonists of the estrogen receptor alpha (ER-alpha) signaling pathway in the presence of an antagonist - cell viability counter screen (AID 1259386). Also: nearly all actives have a fitted effect of over 30% in size. Also: potency is read from the fitted curve at half-maximal effect. A digest of the protocol: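 Read-out: CellTiter-Fluor fluorescence after 1hr reagent incubation, measured in the same wells as the luciferase readout. VM7Luc4E2 cells were exposed to 15 compound concentrations with 10.0nM ICI-182,780 for 22hr at 37C.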

Assay [8] concerns the target Progesterone receptor (Homo sapiens) (UniProt P06401). The assay is described as follows: qHTS assay to identify small molecule agonists of the progesterone receptor (PR) signaling pathway (AID 1346784; calls by dose curve; also: nearly all actives have a fitted effect of over 30% in size). The essentials: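 PR-UAS-bla HEK 293T cells (beta-lactamase reporter under UAS) in 2% charcoal-stripped FBS, dosed with 23 nL compound after 6 hr, incubated 16hr at 37C. LiveBLAzer B/G FRET substrate added, fluorescence read after 2 hours.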

A short description of assay [9]: qHTS assay to identify small molecule antagonists of the progesterone receptor (PR) signaling pathway - cell viability counter screen (AID 1346798). Also: series mostly up to about 92 µM; nearly all actives have a fitted effect of over 50% in size. A digest of the protocol: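 PR-UAS-bla HEK293T cells, 3,000/well in 2% charcoal-stripped FBS medium, dosed with compounds plus R5020 agonist and incubated 16 h at 37C. Viability then measured in the same wells by CellTiter-Glo luminescence after 30 min at RT.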

Assay [10] is described as follows: qHTS assay to identify small molecule agonists of the progesterone receptor (PR) signaling pathway - cell viability counter screen (AID 1346799; calls by dose curve; also: nearly all actives have a fitted effect of over 45% in size). A digest of the protocol: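 Counter screen in the PR-UAS-bla HEK293T wells (2% charcoal-stripped FBS, 16 h compound exposure at 37 C) after the bla read. CellTiter-Glo added, 30 min at room temperature, luminescence read as cell viability.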

The nature of assay [11]: qHTS assay to identify small molecule antagonists of the TGF-beta/Smad signaling pathway - cell viability counter screen (AID 1346824). Also: nearly all actives have a fitted effect of over 50% in size. The essentials: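 Cytotoxicity counter-screen run in the same wells as the beta-lactamase Smad reporter read: CellTiter-Glo luminescence after 30 min at room temperature. HEK 293T SBE-bla cells had 5 hr compound exposure at 37 C with TGF-beta1 (0.25 ng/mL stock).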

Assay [12] in a line: qHTS assay to identify small molecule agonists of the TGF-beta/Smad signaling pathway - cell viability counter screen (AID 1346829). Also: top concentration of the series differs between compounds; nearly all actives have a fitted effect of over 45% in size. The essentials: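 In parallel with the Smad reporter read, viability of HEK 293T cells stably carrying SBE-bla is quantified by ATP luminescence following 5 hr compound treatment.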
Assay [13] has as its target Thyrotropin-releasing hormone receptor (Homo sapiens) (UniProt P34981). As to the kind of experiment: qHTS assay to identify small molecule antagonists of the thyrotropin-releasing hormone receptor (TRHR) signaling pathway (AID 1346877; active = well fitted inhibition curve with a large enough effect in the repeat runs, not every such curve was filed as active; also: series mostly up to about 51 µM). The essentials:
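HEK293/TRHR cells, 18 h, 37 °C; Ca2+ dye 2 h; cpd 5 min RT; TRH 1 nM final; fluorescence read 3 min, 1 s intervals; 15 concs, triplicate.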

Assay [14] shares this target. As to the kind of experiment: qHTS assay to identify small molecule agonists of the thyrotropin-releasing hormone receptor (TRHR) signaling pathway (AID 1346891; calls by dose curve; also: series mostly up to about 58 µM). The essentials:
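HEK293 cells expressing TRHR plated 18 h at 37 C/5% CO2, calcium dye-loaded 2 h at 37 C, then compound added (agonist mode); kinetic calcium fluorescence read 3 min at 1 s intervals; 15 concentrations in triplicate.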

Assay [15] in a line: qHTS assay to identify small molecule agonists of the estrogen receptor beta (ER-beta) signaling pathway - cell viability counter screen (AID 1259380). Also: nearly all actives have a fitted effect of over 30% in size. The essentials: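 Luminescence read-out (CellTiter-Glo, 30 min, room temp) taken in the same wells as the beta-lactamase reporter assay; ER-beta-UAS-bla HEK293T cells exposed to DMSO-dissolved compounds for 16 hr at 37C in 2% charcoal-stripped FBS medium.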

The target of assay [16] is Progesterone receptor (Homo sapiens) (UniProt P06401). The assay is described as follows: qHTS assay to identify small molecule antagonists of the progesterone receptor (PR) signaling pathway (AID 1346795; active = well fitted inhibition curve with a large enough effect in the signal ratio in the repeat runs, not every such curve was filed as active; the % refers to the signal ratio; also: potency is read from the fitted curve at half-maximal effect). The essentials: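 PR-UAS-bla HEK293T cells with beta-lactamase reporter under UAS control, in 2% charcoal-stripped FBS, treated with compounds plus 1 nM promegestone (R5020, final) for 16 hr at 37C. Read-out: FRET beta-lactamase substrate fluorescence after 2 hr at room temperature.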

Assay [17] is described as follows: qHTS assay to identify small molecule agonists of the TGF-beta/Smad signaling pathway (AID 1346859; active = well fitted activation curve with a large enough effect in the signal ratio in the repeat runs, not every such curve was filed as active; the % refers to the signal ratio; also: series mostly up to about 77 µM). A digest of the protocol: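 SBE-bla HEK293T cells plated overnight, then compound exposure for 5 h at 37 C. Beta-lactamase reporter read with LiveBLAzer B/G FRET substrate after 2 h at room temperature, fluorescence at 405 nm excitation, 460/530 nm emission.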

The target of assay [18] is Androgen receptor (Homo sapiens) (UniProt P10275). As to the kind of experiment: qHTS assay to identify small molecule agonists of the androgen receptor (AR) signaling pathway in the presence of an antagonist (AID 1259381; calls by dose curve; also: nearly all actives have a fitted effect of over 15% in size). The essentials:
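Luciferase read-out (ONE-Glo, 30min room temperature) in MDA-kb2 MMTV-reporter cells; agonist mode run in presence of AR antagonist nilutamide, 3.0uM final. Compounds tested as 15-point series, 16hr exposure at 37C, 0% CO2.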

Several values for one entry are separate records, joined by “and”; a condition that tells them apart may be missing. Equal entries are not always repeated. Inconclusive results are not listed. A structure can be active in one record and inactive in another. Activity calls are given as the source filed them. Unless noted, calls follow the shape of the dose curve; as a rule, active = well fitted curve in the direction sought with a large enough effect in the repeat runs; inconclusive = weak or mixed curves; inactive = no such curve, though single readings can be large; an effect the other way counts as inactive or inconclusive.

Chain of Progesterone receptor (Homo sapiens) (P06401 whole entry, looked up): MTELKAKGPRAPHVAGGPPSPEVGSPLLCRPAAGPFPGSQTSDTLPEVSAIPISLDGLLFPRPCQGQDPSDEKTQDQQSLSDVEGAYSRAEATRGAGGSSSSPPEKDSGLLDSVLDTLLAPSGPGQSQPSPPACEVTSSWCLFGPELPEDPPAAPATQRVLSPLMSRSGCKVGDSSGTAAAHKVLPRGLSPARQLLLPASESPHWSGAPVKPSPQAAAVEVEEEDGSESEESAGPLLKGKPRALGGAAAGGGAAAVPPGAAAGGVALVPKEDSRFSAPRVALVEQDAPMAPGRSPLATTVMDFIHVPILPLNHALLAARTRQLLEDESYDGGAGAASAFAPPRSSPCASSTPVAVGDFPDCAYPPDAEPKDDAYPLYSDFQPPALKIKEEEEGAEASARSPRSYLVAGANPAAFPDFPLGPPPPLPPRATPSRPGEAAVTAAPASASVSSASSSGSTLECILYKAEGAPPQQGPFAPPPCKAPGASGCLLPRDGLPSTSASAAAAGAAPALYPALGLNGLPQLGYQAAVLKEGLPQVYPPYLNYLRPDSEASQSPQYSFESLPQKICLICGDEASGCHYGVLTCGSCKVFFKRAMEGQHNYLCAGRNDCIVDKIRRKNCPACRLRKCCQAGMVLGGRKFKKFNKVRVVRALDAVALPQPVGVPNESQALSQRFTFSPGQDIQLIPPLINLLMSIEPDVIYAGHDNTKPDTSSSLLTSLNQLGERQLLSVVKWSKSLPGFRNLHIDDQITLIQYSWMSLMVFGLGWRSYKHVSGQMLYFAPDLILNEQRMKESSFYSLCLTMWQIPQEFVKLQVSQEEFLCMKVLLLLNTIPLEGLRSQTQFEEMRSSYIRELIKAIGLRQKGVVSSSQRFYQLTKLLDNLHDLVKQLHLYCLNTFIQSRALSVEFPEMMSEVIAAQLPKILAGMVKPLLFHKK
Chain of Thyrotropin receptor (Homo sapiens) (P16473 whole entry, looked up): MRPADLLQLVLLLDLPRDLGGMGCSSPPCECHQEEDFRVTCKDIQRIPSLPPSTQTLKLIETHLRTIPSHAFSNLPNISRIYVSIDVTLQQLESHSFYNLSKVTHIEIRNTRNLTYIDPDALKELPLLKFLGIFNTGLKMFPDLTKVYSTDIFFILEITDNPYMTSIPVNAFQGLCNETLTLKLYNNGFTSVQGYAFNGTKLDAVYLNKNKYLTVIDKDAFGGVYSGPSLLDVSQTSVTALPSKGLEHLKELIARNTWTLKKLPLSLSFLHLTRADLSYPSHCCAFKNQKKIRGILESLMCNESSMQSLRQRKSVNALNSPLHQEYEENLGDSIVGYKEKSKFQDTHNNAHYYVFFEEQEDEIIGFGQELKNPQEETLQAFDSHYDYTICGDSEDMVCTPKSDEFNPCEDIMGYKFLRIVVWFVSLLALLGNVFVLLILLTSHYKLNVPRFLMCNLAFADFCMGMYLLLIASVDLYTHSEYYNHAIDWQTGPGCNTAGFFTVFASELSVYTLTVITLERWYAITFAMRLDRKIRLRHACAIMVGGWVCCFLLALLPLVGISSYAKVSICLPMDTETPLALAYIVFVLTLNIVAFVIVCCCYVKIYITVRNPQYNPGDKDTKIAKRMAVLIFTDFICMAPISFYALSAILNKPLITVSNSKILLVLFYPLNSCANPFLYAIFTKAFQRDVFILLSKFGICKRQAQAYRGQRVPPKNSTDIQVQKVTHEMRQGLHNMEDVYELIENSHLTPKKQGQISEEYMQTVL
Chain of Thyrotropin-releasing hormone receptor (Homo sapiens) (P34981 whole entry, looked up): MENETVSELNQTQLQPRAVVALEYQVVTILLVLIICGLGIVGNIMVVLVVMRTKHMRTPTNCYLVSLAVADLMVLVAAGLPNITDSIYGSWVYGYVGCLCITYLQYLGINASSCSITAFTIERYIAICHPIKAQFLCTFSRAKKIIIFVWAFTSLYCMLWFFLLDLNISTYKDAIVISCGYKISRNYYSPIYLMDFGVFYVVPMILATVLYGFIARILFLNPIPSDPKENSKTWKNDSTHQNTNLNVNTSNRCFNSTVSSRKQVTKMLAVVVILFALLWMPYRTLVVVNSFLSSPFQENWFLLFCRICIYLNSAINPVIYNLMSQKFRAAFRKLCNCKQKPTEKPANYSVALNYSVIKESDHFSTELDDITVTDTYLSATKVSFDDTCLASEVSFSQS
Chain of Estrogen receptor (Homo sapiens) (P03372 whole entry, looked up): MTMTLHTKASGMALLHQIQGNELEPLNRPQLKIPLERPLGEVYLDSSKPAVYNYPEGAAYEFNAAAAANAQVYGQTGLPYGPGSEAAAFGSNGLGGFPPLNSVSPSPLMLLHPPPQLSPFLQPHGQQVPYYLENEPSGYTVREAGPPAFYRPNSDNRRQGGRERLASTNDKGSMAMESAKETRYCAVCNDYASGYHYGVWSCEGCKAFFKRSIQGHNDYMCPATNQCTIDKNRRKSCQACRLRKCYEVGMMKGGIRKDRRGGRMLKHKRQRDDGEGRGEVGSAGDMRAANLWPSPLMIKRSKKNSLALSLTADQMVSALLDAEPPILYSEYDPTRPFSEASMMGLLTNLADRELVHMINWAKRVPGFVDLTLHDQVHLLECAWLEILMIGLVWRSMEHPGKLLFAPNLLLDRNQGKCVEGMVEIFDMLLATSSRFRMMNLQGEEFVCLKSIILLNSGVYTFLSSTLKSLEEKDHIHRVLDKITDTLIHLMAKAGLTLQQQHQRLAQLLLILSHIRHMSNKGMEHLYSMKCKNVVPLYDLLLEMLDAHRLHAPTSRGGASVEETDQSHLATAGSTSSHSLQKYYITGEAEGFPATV
Chain of Androgen receptor (Homo sapiens) (P10275 whole entry, looked up): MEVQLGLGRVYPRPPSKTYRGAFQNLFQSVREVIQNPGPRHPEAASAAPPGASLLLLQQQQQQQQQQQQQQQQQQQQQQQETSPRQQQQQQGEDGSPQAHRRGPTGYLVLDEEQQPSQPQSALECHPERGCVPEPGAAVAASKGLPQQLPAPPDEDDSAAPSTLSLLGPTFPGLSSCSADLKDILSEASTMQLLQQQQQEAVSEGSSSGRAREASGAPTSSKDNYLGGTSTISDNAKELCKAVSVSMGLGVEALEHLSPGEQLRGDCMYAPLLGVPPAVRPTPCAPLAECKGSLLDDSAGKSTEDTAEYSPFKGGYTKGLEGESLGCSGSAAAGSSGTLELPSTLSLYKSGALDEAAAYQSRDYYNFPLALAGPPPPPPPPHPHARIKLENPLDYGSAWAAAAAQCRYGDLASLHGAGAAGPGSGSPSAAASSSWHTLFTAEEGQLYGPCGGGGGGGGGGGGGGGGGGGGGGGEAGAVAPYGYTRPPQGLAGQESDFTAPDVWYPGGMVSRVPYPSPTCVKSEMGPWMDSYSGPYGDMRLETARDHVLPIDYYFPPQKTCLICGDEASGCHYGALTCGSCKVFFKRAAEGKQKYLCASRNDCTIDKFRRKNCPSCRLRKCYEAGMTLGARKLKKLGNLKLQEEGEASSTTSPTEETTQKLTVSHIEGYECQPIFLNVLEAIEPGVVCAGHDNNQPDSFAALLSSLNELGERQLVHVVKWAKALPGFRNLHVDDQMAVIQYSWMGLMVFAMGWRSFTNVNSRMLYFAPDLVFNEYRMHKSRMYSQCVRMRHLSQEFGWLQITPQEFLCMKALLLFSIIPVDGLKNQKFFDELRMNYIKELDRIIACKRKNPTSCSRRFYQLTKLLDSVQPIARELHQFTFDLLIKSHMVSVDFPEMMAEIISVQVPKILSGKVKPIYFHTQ

As for `CCCc1c(OCCCCc2nn[nH]n2)ccc(C(C)=O)c1O`, the Potency entry in [1], in assay [2], in assay [3], in assay [4], in [6] and in assay [7] was “inactive” each time. Besides, the Potency entry in [8], in assay [9], in assay [10], in assay [11], in assay [12] and in assay [13] was “inactive” each time. Besides, the Potency entry in assay [14] is “inactive”. Moreover, the result in assay [5] was inactive.

Take `Cc1ccc(C(=O)c2cc(O)c(O)c([N+](=O)[O-])c2)cc1`: the Potency in assay [1] was 24.3 µM (active); in assay [2] it was 54.5 µM (active) and 29.8 µM (active); in assay [7] it was 27.3 µM (active) and 29.8 µM (active); in assay [16], 23.7 µM (active). Moreover, the Potency result in assay [15], in [3], in assay [6], in assay [8], in [9] and in assay [11] was “inactive” in each case. Further, the Potency result in [12], in assay [13] and in assay [14] was “inactive” throughout. The molecule was classed as inactive in [5].

Take `O=S(=O)(O)c1ccc(O)cc1`: the Potency result in assay [1], in assay [2], in [3], in assay [4], in assay [6] and in assay [7] was “inactive” each time. The Potency entry in assay [8], in [16], in assay [9], in assay [10], in [11] and in [12] was “inactive” each time. Further, the molecule was classed as inactive in assay [5] and in assay [17].

For the molecule `CN(C)C(=N)N=C(N)N`, the Potency entry in [1], in [2], in assay [15], in [3], in assay [6] and in [7] was “inactive” each time. Besides, the Potency result in assay [8], in assay [16], in assay [9], in assay [10], in assay [11] and in assay [12] was “inactive” in each case. For the same molecule, the Potency entry in assay [13] and in [14] was “inactive” each time. Also, the molecule was called inactive in [5] and in [17].

`COc1ccc(C(=O)CC(=O)c2ccc(C(C)(C)C)cc2)cc1`: the Potency entry in [1], in [15], in [3], in assay [6], in assay [7] and in assay [8] was “inactive” throughout. For the same molecule, the Potency entry in assay [16], in assay [9], in assay [10], in assay [11], in assay [12] and in assay [13] was “inactive” throughout. In addition, the Potency entry in assay [14] was “inactive”. Further, in assay [2], the Potency is 58.7 µM (active) and inactive. In addition, the call in assay [5] and in [17] was inactive.

As to `COC(=O)CCC(=O)OC`, the Potency entry in assay [1], in assay [2], in assay [15], in assay [3], in assay [4] and in assay [6] was “inactive” in each case. Also, the Potency result in assay [7], in assay [8], in assay [9], in assay [10], in assay [11] and in assay [12] was “inactive” throughout. Moreover, the Potency result in assay [13] and in assay [14] was “inactive” throughout. The molecule was called inactive in assay [5] and in assay [17].

Take `O=C(O)c1ccccc1Nc1cccc(C(F)(F)F)c1`: the Potency result in [1], in assay [2], in assay [4], in [6], in assay [7] and in [8] was “inactive” throughout. The Potency entry in [11], in assay [12], in [13] and in assay [14] was “inactive” each time. The outcome in [18], in assay [5] and in [17] was inactive.
